Source: PubChem BioAssay
Mtb MenB inh: M. tuberculosis MenB inhibitors, primary screen, biochemical, absorbance; 1,4-dihydroxy-2-naphthoyl-CoA synthase (Mycobacterium tuberculosis (strain ATCC 25618 / …; MenB enzyme assay, absorbance read-out; inhibition, % (test concentration not listed); 100,000 compounds, 0.43% hits; AID 540299, 2011; in the data active = inhibition above about 21%, passing the limit was not always enough
AID504770: growth inhibition of E. coli YBA685, primary screen, V. cholerae RctB inhibitors; E. coli YBA685 rctB-dependent plasmid, OD600 growth, 3 h; stronger effect = lower value; z-score (concentration not given with the values); 130,000 compounds, 0.27% hits; AID 504770, 2011; in the data active = z-score below about -2, passing the limit was not always enough
PV pol inh: poliovirus RdRp elongation inhibitors, primary screen, biochemical, fluorescence polarization, total intensity | % elongation, % (compound at 16.7 µg/mL) | poliovirus polymerase elongation; stronger effect = lower value | 150,000 compounds, 0.66% hits | AID 588519, 2011 | Genome polyprotein (Poliovirus type 1 (strain Mahoney)), P03300; in the data active = % elongation below about 90%
Target sequence (P03300 1749-2209 limits assumed): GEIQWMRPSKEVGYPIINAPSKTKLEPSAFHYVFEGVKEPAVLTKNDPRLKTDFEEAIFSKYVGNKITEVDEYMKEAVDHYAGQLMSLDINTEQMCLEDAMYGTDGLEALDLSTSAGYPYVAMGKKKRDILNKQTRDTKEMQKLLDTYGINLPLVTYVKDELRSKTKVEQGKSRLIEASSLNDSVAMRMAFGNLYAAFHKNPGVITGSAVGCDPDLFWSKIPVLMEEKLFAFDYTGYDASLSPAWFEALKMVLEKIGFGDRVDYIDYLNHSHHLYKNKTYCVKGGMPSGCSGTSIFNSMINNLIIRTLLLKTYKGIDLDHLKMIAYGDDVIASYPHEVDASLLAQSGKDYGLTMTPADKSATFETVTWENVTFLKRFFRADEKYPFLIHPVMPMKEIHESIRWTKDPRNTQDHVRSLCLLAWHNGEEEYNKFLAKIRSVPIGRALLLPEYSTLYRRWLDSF
MbtI inh: MbtI salicylate synthase inhibitors, primary screen, biochemical, fluorescence intensity; 100,000 compounds, 0.89% hits; inhibition, % (concentration not given with the values); purified MbtI enzyme, fluorescence intensity read-out; AID 493033, 2011; P9WFX0; in the data active = inhibition mostly above about 56%, no sharp cut-off; inactive = mostly below about 77%
A number is an active result; – = inactive; · = no result given. Sampled rows, rich in hits. Any-hit rate of the full collection: about 1.5%.

SMILES	Mtb MenB inh	AID504770	PV pol inh	MbtI inh
CCOc1ccc(/C=C/C(=O)Nc2sc3c(c2C(=O)OC)C(C(=O)OC)CC3)cc1 (stereo not given)	·	·	79.0	·
Clc1cccc(N2CCN(c3ncnc4c3nc3n4CCCCC3)CC2)c1	·	·	–	·
O=C(O)c1cccnc1Sc1cccc(C(F)(F)F)c1	–	–	–	–
S=C(c1cccc(OCc2ccccc2)c1)N1CCCCC1	–	–	–	72.6
Cc1sc(NC(=O)C2CC2)c(C#N)c1C	–	–	–	89.5
CC(C)Cn1c(=O)c2ccccc2n2c(CCC(=O)Nc3ccccc3)nnc12	–	–	–	–
C1=C(C23CC4CC(CC(C4)C2)C3)SC2=NCCN12	–	–	–	68.7
CN1C(=O)NC(=O)/C(=C/c2ccc(F)cc2)C1=O	–	–	–	–
O=C(NC1CCCc2ccccc21)c1cc(S(=O)(=O)N2CCCCC2)c[nH]1 (stereo not given)	–	–	–	–
CC(=O)N1c2ccccc2C(CSc2nnc(-c3ccccc3)o2)=CC1(C)C	–	–	–	–
CCOc1ccc(CCNC(=O)Cn2c(-c3cccs3)cc3ccccc32)cc1OCC	·	·	–	·
CCOC(=O)c1cn(C2CC2)c2c(F)c(F)c(F)cc2c1=O	–	–	–	·
O=c1c2c(-c3ccccc3)csc2nc2n1CCC2	–	–	–	·
COc1ccc(/C=C(\C#N)C(=O)OC(C)(C)C)cc1	–	–	–	–
Cc1sc2nc(CCl)[nH]c(=O)c2c1C	·	–	–	–
COc1cccc(-c2cc(C(F)(F)F)nc(-n3cccn3)n2)c1	–	–	–	–
COc1ccc(CSc2nnc(C)s2)cc1F	55.9	–	–	–
C/C(Cn1cc[n+](C)c1)=N/O	–	–	–	–
ONC=NCc1ccccc1OC(F)(F)F	34.3	–	–	–
O=C1CCCC2=C1C1(O)C(=O)c3ccccc3C1(O)O2 (stereo not given)	–	–	78	–
O=C(Nc1ccc2c(c1)OCCO2)C1CCCN(S(=O)(=O)Cc2ccccc2)C1 (stereo not given)	56	–	–	–
Cc1cc(=O)[nH]c(SCc2cn3ccccc3n2)n1	·	–	·	·
C=CCn1c(Cc2ccc(OC)c(Cl)c2)n[nH]c1=S	–	–	–	91
CCCOC(=O)c1c(NC(=O)CSc2nc(-c3ccco3)cc(C(F)(F)F)n2)sc(C(=O)N(C)C)c1C	–	–	–	–
Cn1c(=O)c2cn(-c3ccccc3)cc2n(C)c1=O	·	–	·	·
SMILES	Mtb MenB inh	AID504770	PV pol inh	MbtI inh
N#CC1=C(N)Oc2nc(-c3ccccc3)[nH]c2C1c1ccc(OCC(N)=O)cc1 (stereo not given)	–	–	–	·
CCO/C=C1\C(=O)N(C)C(=O)c2ccccc21	·	–	10.0	–
Cc1ccc(S(=O)(=O)N=C2C=CC(=NS(=O)(=O)N(C)C)C=C2)cc1	–	–	–	–
O=S(=O)(c1ccccc1C(F)(F)F)N1CCNCC1	–	–	–	–
Cc1c(C)c(NC(=O)/C=C/C(=O)O)c(C)c(C)c1NC(=O)/C=C/C(=O)O	–	–	–	60.0
Cn1ncc(COC(=O)Nc2c(Cl)cccc2Cl)c1C(F)(F)F	·	–	·	·
O=C(CSc1nc2ccccc2s1)c1ccc[nH]1	–	–	58	–
Oc1ccc(Cl)cc1Sc1cc(Cl)ccc1O	–	-7.1	–	·
COc1ccc2c(c1)CCc1c(C(=O)N3CCCCC3)noc1-2	–	–	–	–
O=C1CSc2sc(=S)sc2S1	–	–	88	–
NC(=O)C1CCN(c2nc3c(S(=O)(=O)c4ccc(Br)cc4)nnn3c3ccccc23)CC1	–	–	–	–
COc1ccccc1C1=NN(C(=S)Nc2ccccc2)C(c2ccco2)C1 (stereo not given)	–	–	–	73
O=C(CCn1c(=O)oc2ccccc21)Oc1cccc(Cl)c1	·	–	·	·
CC(=O)NC(=S)Nc1cccc(C)c1	–	–	–	–
Cc1cc(=O)n(CC(=O)Nc2ccc(F)cc2)c(SCC(N)=O)c1C#N	–	–	–	–
CC(=NCCSCc1nc[nH]c1C)c1c(C)[nH]n(-c2nc3ccccc3s2)c1=O	–	–	–	–
O=c1[nH]c(NCCO)c(I)c(=O)[nH]1	·	–	·	68.1
CCOc1ccc(C2CC(=O)NC(SCC(=O)Nc3ccccc3Cl)=C2C#N)cc1 (stereo not given)	·	–	·	·
NC(CO)C12CC3CC(CC(C3)C1)C2 (stereo not given)	·	–	–	–
Cn1ncc(Br)c1N1C(=O)C=CC1=O	·	-3	·	·
NC(=O)c1ccc(NC(=O)CSC(=O)c2ccccc2)cc1	·	–	–	70
O=C(O)C1CC(=O)N(CCCN2CCOCC2)C1 (stereo not given)	–	–	–	–
Cc1[nH]n(-c2ccccc2)c(=O)c1N=O	–	–	–	–
COc1cccc(N2CCN(C(=O)CCCn3sc4ccccc4c3=O)CC2)c1	–	–	–	96.8
Cc1nc(Cc2nnc(SCC(=O)NCC34CC5CC(CC(C5)C3)C4)o2)cs1	–	-2.8	–	–
SMILES	Mtb MenB inh	AID504770	PV pol inh	MbtI inh
CCOc1ccc(Nc2cc(C(=O)NCc3ccc(F)cc3)c3ccccc3n2)cc1	–	–	–	–
S=c1[nH]cc2ccccn12	–	–	–	–
O=C(Nc1ccc(F)cc1)C(Sc1nnc(C2CC2)o1)c1ccccc1 (stereo not given)	–	–	–	54.9
O=C(CSc1nc2ccccc2s1)c1ccccc1	·	–	·	·
COc1ccc(N2C(=O)CC(Sc3nc4ccccc4c(=O)n3CCO)C2=O)cc1 (stereo not given)	–	-2.1	–	–
O=C(NCc1ccccc1Cl)c1ccc(Nc2nc3ccccc3n3nnnc23)cc1	·	·	–	·
C=CCn1c(CSCc2ccc(F)cc2)n[nH]c1=S	–	–	–	64
O=C(NCCN1C(=O)C2C3C=CC(C3)C2C1=O)NCc1ccccc1 (stereo not given)	–	–	–	–
COc1cc(NC(=O)N2CCOc3ccccc32)cc(OC)c1OC	–	–	–	–
NNC(=O)c1cc(=S)nc[nH]1	–	–	–	99.2
Cc1cc(Br)ccc1NC(=O)CN1C(=O)c2cccnc2Sc2ccccc21	·	·	–	·
Cc1ccc(-c2nn(CC(=O)N(C)C)c(=O)c3ccccc23)cc1	–	–	–	–
Oc1ccc(C(=S)N2CCCCC2)cc1	–	–	–	58
Cc1ccc(OC(=O)C23CC4CC(CC(C4)C2)C3)cn1	42	–	–	–
N#CC(C(=O)c1ccco1)c1nc2ccccc2[nH]1 (stereo not given)	–	–	–	98
CSc1nc(-c2ccco2)nn1C(=O)c1ccccc1	–	–	–	–
O=C(Nc1cccnc1)C1CCCS1 (stereo not given)	·	–	·	·
NC1=NN=C(c2ccccc2)CS1	–	–	–	65
O=C1C=C(c2ccccc2)C(O)(c2ccccc2)C1 (stereo not given)	·	–	–	–
Cc1ccc(/C=C2\CCCc3ccccc3C2=O)o1	–	–	–	–
COc1ccc(-c2ccc[nH]2)cc1	–	–	–	–
CC1=NN(c2ccccc2)C(=O)/C1=C/c1ccc(-c2ccccc2)o1	–	–	–	–
N#CSCC(=O)c1ccccc1	·	-3.6	·	·
C=CCn1c(CNC(=O)c2ccccc2)nc2ccccc21	–	–	–	·
O=C(O)c1cc(-c2ccco2)nc2ccc(Br)cc12	–	–	73	·
